DT40 TDP1 no CPT: qHTS for Inhibitors of human tyrosyl-DNA phosphodiesterase 1 (TDP1): qHTS in cells in absence of CPT; DT40 Tdp1-/- hTDP1 cells, no CPT, ATP luminescence, 48 h; Potency, µM (top dose mostly 46.2 µM), most hits filed as inhibitors; actives 15% (n = 420,000); further: nearly all actives have a fitted effect of over 55% in size
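Readout: luminescence from CellTiter-Glo after 30 min in the dark at RT. Cells: DT40 Tdp1-/- with stable hTDP1, 400/well. Exposure: compounds alone, ≥48 hr, 37 °C.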
HT1080 IDH1KD tx: qHTS for induction of synthetic lethality in tumor cells producing 2HG: qHTS for the HT-1080-IDH1KD cell line. HT-1080 IDH1 knockdown viability, ATP luminescence, 48 h. Potency, µM (series often up to 46.1 µM), most hits filed as cytotoxic. actives 2% (n = 360,000). AID 686971, 2013
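Luminescent ATP read-out (CellTiter-Glo, 10 min at room temperature) after 48 h compound exposure at 37 °C gave viability of IDH1-knockdown HT-1080 cells. Activity was normalised to DMSO and cell-free wells, then fitted as concentration-response curves.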
DT40 TDP1 CPT: qHTS for Inhibitors of human tyrosyl-DNA phosphodiesterase 1 (TDP1): qHTS in cells in presence of CPT. Potency, µM (doses to about 46.2 µM), most hits filed as inhibitors. actives 12% (n = 420,000). chicken DT40 Tdp1-/-;hTDP1 cells + 20 nM CPT, ATP luminescence, 48 h; further: nearly all actives have a fitted effect of over 55% in size
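Chicken DT40 Tdp1-/- cells complemented with human TDP1, 400 cells/well, exposed to compounds plus 20 nM camptothecin for at least 48 h at 37 C; viability read as ATP content by CellTiter-Glo luminescence.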
HT1080NT lethal: qHTS for induction of synthetic lethality in tumor cells producing 2HG: qHTS for the HT-1080-NT fibrosarcoma cell line; HT-1080-NT fibrosarcoma viability, CellTiter-Glo ATP luminescence, 48 h; Potency, µM (top dose mostly 46.1 µM), most hits filed as cytotoxic; actives 1.6% (n = 360,000);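 further: NT is the 2HG producing partner of a matched IDH1 knockdown line; nearly all actives have a fitted effect of over 55% in size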
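Fibrosarcoma NT cells, 750 per well in 5% FBS RPMI, were exposed to compound for 48 hours. Viability: CellTiter-Glo luminescence.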
IL-1B inflam inh: qHTS for Inhibitors of Inflammasome Signaling: IL-1-beta AlphaLISA Primary Screen; THP-1 LPS/ATP IL-1B secretion, AlphaLISA, 16 h; hits give low values; activity change, % at 57.5 µM; actives 4.7% (n = 360,000); AID 743279, 2014; in the data active means activity change below about -50%; inconclusive means mostly about -30% to -49%
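Secreted IL-1B measured by AlphaLISA bead assay after 16 h compound exposure of THP-1 cells; compounds (final up to 57.5 uM) added 1 h before LPS (250 ng/mL) and ATP (1.25 mM) stimulation; lower signal means less secretion.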
ELG1 DNA repair: qHTS screen for small molecules that inhibit ELG1-dependent DNA repair in human embryonic kidney (HEK293T) cells expressing luciferase-tagged ELG1; AID 504467, 2011; actives 2.3% (n = 330,000); HEK293T ELG1-luciferase reporter, luminescence, 16 h; DNA damage induced by 5-fluorouridine; Potency, µM (doses to about 46.1 µM), usual class: inhibitors; further: nearly all actives have a fitted effect of over 55% in size
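DMSO vehicle served as the neutral condition. Each well held 2,000 cells given 5-fluorouridine plus compound; after 16 hr at 37 °C/5% CO2, ONE-Glo was added and luciferase measured 30 min later.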
Hits are given with their value; i = inactive; ? = inconclusive; nt = no result shown; [ ] = dose if it differs, or a comment. Most compounds without a hit are left out; they make up all but 19% or so of the library. Unless noted, the call rests on the fitted dose curve; in most records, active means well fitted curve in the direction sought with a large enough effect; inconclusive means small, poorly fitted or top-dose-only effect, or another doubt; inactive means no such curve, though single readings can be large; an effect the other way counts as inactive or inconclusive.

SMILES | DT40 TDP1 no CPT | HT1080 IDH1KD tx | DT40 TDP1 CPT | HT1080NT lethal | IL-1B inflam inh | ELG1 DNA repair
N#Cc1ccc(C(C(=O)NCc2ccccc2)n2c(=O)c(-c3cc4ccccc4[nH]3)nc3ccccc32)cc1 (stereo not drawn) | 9.2µM | i | 12µM | i | i | nt
COc1ccc(CNC(=O)Cn2nc3c(cc2=O)CCCC3)cc1 | i | nt | i | nt | nt | nt
CCOC(=O)c1c(-c2ccc(C)o2)csc1NC(=O)CN1CCOCC1 | 16.4µM | i | 16.4µM | i | i | i
NC(=O)c1cccc(-c2ccnc3c2CC(C(=O)NCC2CC2)O3)c1 (stereo not drawn) | i | i | i | i | i | nt
O=C(Nc1ccccn1)c1ccc(CN(c2ccccc2)S(=O)(=O)c2ccccc2)cc1 | ? | i | ? | i | i | 18.3µM
Cc1ccc(C(=O)c2oc3ccccc3c2NC(=O)COc2ccc(C(C)C)cc2)cc1 | ? | nt | i | nt | nt | nt
O=[N+]([O-])c1ccc(NNS(=O)(=O)c2cc(Cl)ccc2Cl)nc1 | ? | i | 20.6µM | i | i | i
Cc1cccc2[nH]c3c(N4CCN(C(=O)c5ccco5)CC4)ncnc3c12 | 18.4µM | i | ? | i | ? | ?
COc1ccccc1/C=C/C=N/NC(=O)c1cccs1 | 6.51µM | i | 20.6µM | i | i | ?
O=C(NCc1cccnc1)C1CC(c2ccc(Cl)c(Cl)c2)=NO1 (stereo not drawn) | 21µM | i | ? | i | i | i
C=CC(=O)Nc1cccc(CN2C(=O)N(c3cc(OC)cc(OC)c3)Cc3cnc(NCCCCN(CC)CC)nc32)c1 | ? | i | i | i | -60 | nt
COc1ccc(Nc2ccnc3ccccc23)cc1 | 16.4µM | i | 13µM | i | ? | 16.4µM
Cc1ccc(-c2nnc3c4ccccc4c(C)nn23)cc1NC(=O)CN1CCOCC1 | nt | nt | nt | nt | nt | i
Cc1ccc(C)c(Cn2c(=O)n(-c3ccc(Cl)cc3)c(=O)c3c(C)c(C)sc32)c1 | i | nt | i | nt | nt | nt
CC(=O)OCC(=O)[C@@]1(O)CCC2C3CCC4=CC(=O)CC[C@]4(C)C3C(O)C[C@]21C (stereo partly drawn) | i | nt | i | nt | nt | nt
Cc1ncccc1C(=O)N1CCCC(C(=O)c2ccc3c4c(cccc24)CC3)C1 (stereo not drawn) | ? | i | ? | i | i | ?
CCCNc1c(NS(=O)(=O)c2ccc(OC)c(OC)c2)c(=O)oc2ccccc12 | i | i | i | i | i | i
Cc1c(-c2ccc(O)cc2)nn(-c2ccc(O)cc2)c1-c1ccc(OCCN2CCCCC2)cc1 | 30µM | nt | 19µM | nt | nt | nt
CCOc1cccc(=O)c2c(C)n(CC(=O)c3ccccc3)c(C)c12 | ? | i | ? | i | -59.4 | ?
CC(=O)Nc1cccc(-c2ccnc3c2CC(C)(C(=O)NCc2cccs2)O3)c1 (stereo not drawn) | 4.1µM | 1.6µM | ? | ? | i | nt
CCOC(=O)c1cc(C#N)c(SC(C(=O)N2CCCCC2)c2ccccc2)nc1C (stereo not drawn) | 10µM | nt | ? | nt | nt | nt
C[n+]1c(/C=C/c2ccc3c(c2)OCO3)ccc2ccccc21 | i | i | i | i | i | ?
CC(=O)Nc1cccc(-c2cc(NC=O)c3ncc(-c4cccc(C(C)=O)c4)n3c2)c1 | 21µM | ? | ? | ? | i | nt
CC(C)[C@@]1(c2ccccc2)ON(c2ccccc2C(F)(F)F)C1=O | nt | nt | nt | nt | nt | i
CCCc1nnc(NC(=O)CCC(=O)N2CCC(C)CC2)s1 | i | i | i | i | i | i
SMILES | DT40 TDP1 no CPT | HT1080 IDH1KD tx | DT40 TDP1 CPT | HT1080NT lethal | IL-1B inflam inh | ELG1 DNA repair
CCN(CC)C(=O)C1CCCN(C(=O)c2cc(COc3ccc4ncccc4c3)on2)C1 (stereo not drawn) | 5.8µM | i | 16µM | i | i | ?
O=C(CSc1nc(-c2ccc(F)cc2)cs1)NCC1CCCO1 (stereo not drawn) | 21µM | i | i | i | i | i
O=C(CN1C(=O)NC(Cc2c[nH]c3ccccc23)C1=O)Nc1cccc(S(=O)(=O)N2CCCC2)c1 (stereo not drawn) | ? | i | ? | i | i | i
O=c1oc2ccccc2cc1-c1csc(Cc2nc(-c3ccc(Cl)cc3)cs2)n1 | 25.9µM | i | ? | i | i | ?
CCCC(=O)Nc1c2c(nn1-c1ccccc1)CSC2 | i | i | i | i | i | i
O=C(NCCN1CCOCC1)c1ccc(CSc2nc3ccncc3n2Cc2ccc(F)cc2)cc1 | ? | i | i | i | i | i
CC(C)C(=O)Nc1nnc(SCC(=O)Nc2ccc3c(c2)OCCO3)s1 | i | i | i | i | i | i
CCCS(=O)(=O)c1ncc(Cl)c(C(=O)Nc2c(C(=O)Nc3ccccc3)oc3ccccc23)n1 | 2.6µM | nt | 2.1µM | nt | nt | nt
O=C1CS/C(=N/N=C2CCCC2)N1 | i | i | i | i | i | i
Cc1c(C(=O)NCc2ccccc2C(F)(F)F)sc(=O)n1Cc1ccc2c(c1)OCO2 | ? | i | ? | i | ? | nt
CC(C)CCN(C(=O)c1csnn1)C(C(=O)NC1CCCC1)c1ccc(F)cc1 (stereo not drawn) | i | i | i | i | -63 | i
c1ccc(CCNc2ccnc3cc4ccccc4cc23)cc1 | 7.31µM | 20.6µM | 5.8µM | 18.4µM | -101.8 | ?
O=C(NCCc1ccccc1)c1ccc2c(c1)nc1n2CCOC1 | i | nt | i | nt | nt | nt
CCOC(=O)C1CCN(C(c2cccnc2)c2c(NC(=O)c3ccco3)sc(C)c2C)CC1 (stereo not drawn) | 1.8µM | ? | 1.6µM | i | i | 15µM
COc1ccc(C(=O)c2oc3ccccc3c2NC(=O)COc2c(C)cc(C)cc2C)cc1 | i | nt | i | nt | nt | nt
COC(CNC(=O)c1cccc2c1C(=O)N(Cc1cccnc1)C2)OC | i | i | i | i | i | ?
O=C(c1ccc(Br)cc1)c1cc2ccc(O)cc2oc1=O | 16µM | i | ? | i | i | ?
COc1ccc(S(=O)(=O)N(C)C[C@H]2Oc3ncc(-c4ccncc4)cc3C(=O)N([C@@H](C)CO)C[C@@H]2C)cc1 | ? | i | i | i | ? | nt
CCOc1ccccc1C(=O)NC1CCN(CC(=O)Nc2cc(OC)ccc2OC)CC1 | 16µM | i | 21µM | i | i | ?
COc1cccc(N2CCN(C(=O)c3oc4ccccc4c3NC(=O)CCc3cc(OC)no3)CC2)c1 | ? | i | i | i | i | ?
Cc1ccccc1OCC(=O)Nc1ccc(N2CCN(C(=O)c3ccco3)CC2)cc1 | 21µM | i | ? | ? | ? | 21µM

Screening data (PubChem)
